Results from the supplement of paper PMC10681739.

Experiments:
[1] = molecular target: T1, ETS1 (UniProt P14921); assay: ETS1 binding intensity (PBM fluorescence), ETS1 alone (arbitrary fluorescence units); higher = stronger binding; settings: ETS1 concentration 1 nM; RUNX1 concentration 0 nM
T1 sequence: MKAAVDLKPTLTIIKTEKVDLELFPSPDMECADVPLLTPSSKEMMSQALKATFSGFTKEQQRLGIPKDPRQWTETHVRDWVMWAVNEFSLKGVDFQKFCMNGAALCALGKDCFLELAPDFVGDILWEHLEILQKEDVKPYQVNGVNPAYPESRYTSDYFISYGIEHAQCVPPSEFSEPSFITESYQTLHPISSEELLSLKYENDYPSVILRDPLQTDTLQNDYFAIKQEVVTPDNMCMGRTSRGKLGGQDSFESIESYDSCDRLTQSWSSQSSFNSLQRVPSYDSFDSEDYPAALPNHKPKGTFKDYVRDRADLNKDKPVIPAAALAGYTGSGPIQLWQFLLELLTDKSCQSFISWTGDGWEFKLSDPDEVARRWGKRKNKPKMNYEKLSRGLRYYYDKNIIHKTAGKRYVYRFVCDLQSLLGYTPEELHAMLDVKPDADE

[2] = molecular target: RUNX1 (UniProt Q01196); assay: RUNX1 binding intensity (PBM fluorescence), RUNX1 alone (arbitrary fluorescence units); higher = stronger binding; settings: RUNX1 concentration 2 nM; ETS1 concentration 0 nM
RUNX1, sequence (Q01196 whole entry): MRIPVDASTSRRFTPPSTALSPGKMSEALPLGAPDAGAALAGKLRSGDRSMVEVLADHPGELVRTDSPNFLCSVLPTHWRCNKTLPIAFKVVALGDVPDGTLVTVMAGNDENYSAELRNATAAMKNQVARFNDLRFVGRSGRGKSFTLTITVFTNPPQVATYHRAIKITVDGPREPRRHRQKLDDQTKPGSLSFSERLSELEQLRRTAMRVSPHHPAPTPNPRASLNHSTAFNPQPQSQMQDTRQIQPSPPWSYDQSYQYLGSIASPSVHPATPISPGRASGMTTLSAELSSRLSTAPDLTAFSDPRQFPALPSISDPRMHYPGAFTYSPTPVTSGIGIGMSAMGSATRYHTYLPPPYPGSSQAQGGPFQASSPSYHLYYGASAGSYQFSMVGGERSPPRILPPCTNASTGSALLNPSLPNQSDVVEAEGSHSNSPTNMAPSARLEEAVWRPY
Description: (§1)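 Cooperative gcPBM on 36-bp genomic probes with neighbouring ETS1 and RUNX1 sites. Recombinant human RUNX1 (2 nM) was incubated alone or with ETS1 (25 nM) and detected with anti-RUNX1 antibody plus Alexa488 secondary. Values are medians over 4 replicate spots; the RUNX1+ETS1 data were normalised to the RUNX1-only data. The probes sit in constant array flanks that are not printed.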

[3] = molecular target: T1, ETS1; assay: ETS1 binding intensity (PBM fluorescence) in presence of RUNX1, normalised to ETS1-only experiment (arbitrary fluorescence units); higher = stronger binding; settings: ETS1 concentration 1 nM; RUNX1 concentration 25 nM
[4] = molecular target: RUNX1 (UniProt Q01196); assay: RUNX1 binding intensity (PBM fluorescence) in presence of ETS1, normalised to RUNX1-only experiment (arbitrary fluorescence units); higher = stronger binding; settings: RUNX1 concentration 2 nM; ETS1 concentration 25 nM
Description: as §1
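For RUNX1 binding intensity (PBM fluorescence) in presence of ETS1, normalised to RUNX1-only experiment in this document: Full-length recombinant human ETS1 or RUNX1 bound to double-stranded 36-bp genomic probes on microarrays, detected by protein-specific primary antibody and Alexa488 secondary, spot fluorescence as median of four replicate spots.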
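For RUNX1 binding intensity (PBM fluorescence), RUNX1 alone in this document: Full-length recombinant human RUNX1 bound to double-stranded 36-bp genomic probes on a high-density microarray, scored as Alexa488 fluorescence per spot via anti-RUNX1 antibody, median of four replicate spots.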

Row | Sequence | ETS1 binding intensity [1] | RUNX1 binding intensity [2] | ETS1 binding intensity [3] | RUNX1 binding intensity [4]
1 | ACCTCTCTCACTTCCTACCAGAGAACCACAGCCAAG | 538 | 1490 | 404 | 2150
2 | TGGTTCCACCGACCGGAAGGGCCACAAGGATCCCCG | 5280 | 659 | 5560 | 1250
3 | CCACTGCTTCCGCCTTCTCTGCTGGCTGCGGGGAGC | 545 | 904 | 516 | 2210
4 | GTTTCTCTGGCCAGGAAATTGAGGTTTCTGTTAGTC | 2010 | 851 | 3260 | 1660
5 | CCCCCACATCCTGTTTGGTTTGTGGGACACCTCAAC | 2100 | 849 | 2550 | 4080
6 | GCTCATTTATGCATCCTGTGGTCTGTGTGTGTTTCG | 569 | 984 | 831 | 1390
7 | CATTGATCAAAGACAGGATGTGGTAACAGGCAGTTA | 8340 | 760 | 39500 | 3100
8 | CGTGGCGGAAGCCGCGGGGACTGCGGGGGCGGAGTG | 537 | 924 | 528 | 893
9 | GAGAACTTCCGGTGCGCTCCCCGGGACTGCGGTCCC | 3420 | 729 | 4920 | 2780
10 | CGCCTGCCCCACTTCCGCCCGGACCCGCAGCCCCTA | 2450 | 1240 | 3210 | 3610
11 | TCCTGTAGTTTCCGGCTGAAGTGGTAAGGTTTTTGA | 845 | 925 | 852 | 1750
12 | GGCTTCCTGCCCAACTACCAAGAAAAAGCCACAAAG | 453 | 1100 | 962 | 2040
13 | CCCCGCCTCTTCCGCTTCTGTGGTCTGATCTGCCTG | 704 | 1250 | 1040 | 3860
14 | GCGCCGGTGACGGAAGTGCGGTGTTGAGCGCCGGCG | 2430 | 758 | 3070 | 1300
15 | CTCCACCGGATGCAGCAATGAAGGCCGCAGGAATGG | 3160 | 712 | 3990 | 1130
16 | CGAAGCCGGAAATGCTGAGTGTGCGGGGCCGAACGT | 4230 | 694 | 4980 | 1220
17 | TACCCAGAAAGGAAGTGGAACCTGCGGTGAGGCCCC | 1130 | 875 | 5650 | 1950
18 | GGTTTCCGGGTGAAAAAAAAAAAAAAAACCACGCCA | 461 | 906 | 529 | 1740
19 | GCTGTCCGTTTCCGAGATGTTAATGCGGGATCTTGC | 473 | 920 | 402 | 988

Row | Sequence | ETS1 binding intensity [1] | RUNX1 binding intensity [2] | ETS1 binding intensity [3] | RUNX1 binding intensity [4]
20 | GAGCCCAACCGGCATCCGTCGCGGTTGGACGTGGGC | 343 | 761 | 490 | 1070
21 | TGGCTGCCACTGAGAGGATGTGGTGACAGAGGTGGG | 1700 | 693 | 4350 | 886
22 | ACTGAAAACAGCACAGGATGTGGTCTGCCAGGTGCC | 4270 | 752 | 10100 | 1440
23 | TTTCCTCGGATTCCCGGATGTGGGTGAGTTCATTTG | 5690 | 809 | 9630 | 2000
24 | CCCGCTGTCACTTCCTGCTTCCCTCCCGCACACGTG | 2700 | 1920 | 2310 | 3690
25 | AGCTTGCGCAGGAAGTCTGCGGCAGGAGGGCGTCCT | 1920 | 687 | 2760 | 908
26 | GCACCGTCTACCCGGAAGTTGTGGGCTGGGAGGGAT | 5610 | 813 | 9990 | 1430
27 | AACACCACTTCCTACTGTGAAACCACACTGTATTTG | 456 | 1200 | 588 | 2980
28 | CAGATCCGGCGTGGACGAAGCTCGGGAACCACAACA | 353 | 798 | 456 | 1150
29 | ATGGAAAGGAAGTCGGTGGGAAACCGCCTCAGCGGT | 797 | 740 | 1020 | 1200
30 | AGTCCACACTACAGGAAACCACAGGCCTGAGCCCCA | 1580 | 2870 | 3180 | 3440
31 | TGGCATTCTCCTTCCTGTCTCCTAACCACAGCCCAC | 741 | 2110 | 2050 | 4690
32 | GCCGCTGGGTAGGCGGAAGTAGCCGCAGGCATGGCA | 5590 | 760 | 7400 | 1000
33 | TGACTTCCGGTCCGTAGTGGGGCCTGCGGTGGGAGT | 3690 | 801 | 10700 | 3180
34 | AGATGAGGAAGTTGGGGTTTAGAGTGGTTAAACTGT | 502 | 698 | 655 | 1020
35 | GTTCATCCAGGAAACCCCAACCCAGTGCCGCAGTAT | 538 | 895 | 464 | 1080
36 | TAGCCGTACGGAAATGTTTGTGGTTCTCTGCATCTA | 647 | 912 | 1010 | 1230
37 | CGGCTGGCAGGAAGTGGCCACTTGAACCGCAGATGC | 4480 | 1190 | 23300 | 3880
